# About 2,200 (0.69%) of roughly 320,000 compounds were called active. The sample holds actives, similar compounds and a random draw of the others, so the mix is not that of the screen.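 How the source made its calls: active means inhibition above the mean of all tested compounds plus 3 SD, cutoff set per campaign (cut at about 30% in these data); inactive means the rest.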
# Target: Bcl-2-like protein 1 (Homo sapiens) (UniProt Q07817)
# Assay: Bcl-xL/Bim BH3 interaction blockers – biochemical, fluorescence polarization, HTS, primary screen (AID 2129);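 further: 0% = DMSO wells and 100% = unlabeled Bim-BH3 peptide competitor; inhibitors lower millipolarization by displacing the labeled peptide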
# Settings: GST-Bcl-xL / FITC-Bim BH3 peptide fluorescence polarization; at 10.9 µM; stronger effect = higher value
# Chain of Bcl-2-like protein 1 (Homo sapiens) (Q07817 whole entry, looked up): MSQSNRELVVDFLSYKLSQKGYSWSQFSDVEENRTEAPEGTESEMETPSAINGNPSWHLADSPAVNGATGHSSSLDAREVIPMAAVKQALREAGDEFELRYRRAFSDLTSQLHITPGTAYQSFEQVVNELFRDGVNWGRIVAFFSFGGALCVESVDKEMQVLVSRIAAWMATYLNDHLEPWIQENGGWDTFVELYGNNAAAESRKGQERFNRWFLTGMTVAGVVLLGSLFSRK
row,Compound,inhibition
1,Cn1cnnc1SCc1nnc(-c2ccccc2Br)o1,2.35% (inactive)
2,O=c1onc(-c2c(F)cccc2F)n1-c1ccccc1Cl,3.32% (inactive)
3,COc1ccc(C(=O)NCCNc2ccc([N+](=O)[O-])cn2)cc1,-0.8% (inactive)
4,O=C(NCCc1ccc(C(F)(F)F)cc1)c1ccc2c(c1)OCO2,2.41% (inactive)
5,Cc1cccc(OCC(=O)NCC(=O)N/N=C/c2ccc(N(C)C)cc2)c1,2.63% (inactive)
6,COc1ccc(C(=O)N(Cc2ccccc2)c2ccc(C)cc2)cc1S(=O)(=O)N1CCOCC1,5.85% (inactive)
7,O=c1ccc2c(-c3ccccc3S(=O)(=O)O)c3ccc(O)c(O)c3oc-2c1O,92.5% (active)
8,Cc1oc2c(C)c3oc(=O)c(CC(=O)N[C@@H](CC(C)C)C(=O)N[C@@H](Cc4ccccc4)C(=O)O)c(C)c3cc2c1C,10.3% (inactive)
9,COc1ccccc1CNS(=O)(=O)c1ccc2c(c1)NC(=O)CS2,-2.44% (inactive)
10,Cc1ccc(/C=N/NC(=O)COc2ccccc2-c2ccccc2)cc1,68.1% (active)
11,Cc1cccn2c(=O)c3cc(C(=O)NCC4CCCO4)c(=N)n(Cc4ccc(F)cc4)c3nc12 (stereo not given),0.48% (inactive)
12,COc1ccc(Nc2nc(-c3cccnc3)nc3ccccc23)cn1,118% (active)
13,O=C(CNC(=O)c1ccc(F)cc1)c1ccccc1,-1.14% (inactive)
14,Oc1ccc2ccccc2c1N=Nc1nccs1,54.3% (active)
15,Cc1ccc([N+](=O)[O-])c(OCCCNCC(C)O)c1 (stereo not given),8.16% (inactive)
16,O=c1cc(CO)oc(C(Nc2cccc([N+](=O)[O-])c2)c2ccccn2)c1O (stereo not given),13.9% (inactive)
17,CC(C)CN(C(=O)CSc1ncnc2sccc12)C1CCS(=O)(=O)C1 (stereo not given),0.66% (inactive)
18,CCOC(=O)N1CCN(S(=O)(=O)c2cc(Br)cc3c2N(C(=O)C2CC2)CC3)CC1,-4.43% (inactive)
19,COC(=O)CCCC1=CC2=CC(=O)C(C)(OC(=O)c3cccs3)C(=O)C2=CN1c1cccc(C#N)c1 (stereo not given),35.7% (active)
20,CCN(c1ccc2c(c1)OCO2)S(=O)(=O)c1cc(Br)cc2c1N(C(=O)C1CC1)CC2,34% (active)

row,Compound,inhibition
1,Nc1cc(N2CCCCCC2)c2nonc2c1[N+](=O)[O-],53.6% (active)
2,C=CCNc1nnc(C)c2ccccc12,1.09% (inactive)
3,Oc1[nH]c2ccc(Br)cc2c1N=Nc1nn[nH]n1,1.22% (inactive)
4,Cc1cccc[n+]1CC(=O)c1ccccc1,2.8% (inactive)
5,CCCN1CC=C2C(C#N)=C(N)C(C#N)(C#N)C(c3cc(OC)ccc3OC)C2C1 (stereo not given),68.3% (active)
6,CCOCN(C(=O)Cn1c(C(C)O)nc2ccccc21)c1c(C)cccc1CC (stereo not given),6.75% (inactive)
7,N#CCc1c(C#N)c(N)nc(N2CCCC2)c1C#N,1.69% (inactive)
8,CCOC(=O)c1ccc(NC(=O)c2c(NCc3ccccc3)[nH]c(=O)[nH]c2=O)cc1,2.87% (inactive)
9,CN1C(C)(C)CC(NC(=O)CCC(=O)NC2CC(C)(C)N(C)C(C)(C)C2)CC1(C)C,2.66% (inactive)
10,O=C(NCc1ccccn1)Nc1ccc(Cl)cc1,1.5% (inactive)
11,O=c1[nH]c2ccccc2n2c(-c3ccccc3)nnc12,43% (active)
12,Cc1cccc(C)c1N1C(=O)CN(Cc2ccccc2)C1=S,5.52% (inactive)
13,O=c1[nH]c(=O)c2nc3ccccc3nc2[nH]1,33.4% (active)
14,O=C(CSc1n[nH]c(-c2cccnc2)n1)Nc1ccc(Cl)cc1,2.31% (inactive)
15,O=C(COc1ccc(Cl)cc1)NCCS(=O)(=O)N1CCN(c2ccc(F)cc2)CC1,5.68% (inactive)
16,Cc1c(CN2CCCCC2)c(O)n(CCO)c(=O)c1C#N,21.4% (inactive)
17,COc1cccc(C2Nc3cccc4cccc(c34)N2)c1,20.6% (inactive)
18,COc1ccc(NC(=S)N2N=CCC2c2ccccc2)cc1 (stereo not given),1.8% (inactive)
19,Cc1nn(-c2ccc([N+](=O)[O-])cc2)c(N)c1-c1ccccc1,-20.3% (inactive)
20,CN(c1ccc(OCC(=O)O)cc1)S(=O)(=O)c1ccc2ccccc2c1,4.89% (inactive)

row,Compound,inhibition
1,Cc1ccc(C)c(NC(=S)NNC(=S)Nc2ccc(C(C)C)cc2)c1,18% (inactive)
2,COC(=O)c1sc(=S)n(-c2ccc(Cl)cc2)c1C,8.78% (inactive)
3,Cc1ccc(S(=O)(=O)Nc2nc3ccccc3nc2N2CCc3ccccc3C2)cc1,6.46% (inactive)
4,Oc1ccc(C2Nc3cccc4cccc(c34)N2)cc1,15.2% (inactive)
5,C=CCSc1nnc(N2C(=O)C(O)=C(C(=O)c3ccco3)C2c2ccc(F)cc2)s1 (stereo not given),51.8% (active)
6,CCCCC1S/C(=N/N=C/c2cccs2)NC1=O (stereo not given),8.02% (inactive)
7,COc1ccc2cc1Oc1ccc(cc1)C[C@H]1c3cc(c(OC)cc3CCN1C)Oc1c(O)c(OC)cc3c1[C@H](C2)N(C)CC3,6.82% (inactive)
8,CCOC(=O)c1ccccc1CN1C(=O)c2ccccc2S1(=O)=O,4.12% (inactive)
9,O=C(C1=C(O)C(=O)N(Cc2ccccc2)C1c1ccco1)c1ccco1 (stereo not given),7.06% (inactive)
10,Cc1ccc(CSCC(=O)N(C)CC(=O)Nc2ccc(C)cc2)cc1,1.73% (inactive)
11,Cc1c(-c2ccccc2)nc(N)c(C#N)c1-c1cccs1,8.08% (inactive)
12,Cc1ccc(NC(=O)CN(C)S(=O)(=O)c2cnc[nH]2)cc1C,2.37% (inactive)
13,CC(=O)n1c(C=Nc2ccccc2)c(O)c2ccccc21,-15.2% (inactive)
14,COC(=O)c1cccc(N2C(=O)C3C4C=CC(CC4)C3C2=O)c1 (stereo not given),2.84% (inactive)
15,Cc1c(NC(=S)NC(=O)CCc2ccccc2)c(=O)n(-c2ccccc2)n1C,1.79% (inactive)
16,O=C(O)CCn1c(Cc2ccccc2)nc2ccccc21,1.07% (inactive)
17,Cc1c(-c2ccccc2)cn2c1-c1ccc(C)n1CC2,31.6% (active)
18,Cc1cccc(C(=O)OCC(=O)NCC(C)C)c1O,2.99% (inactive)
19,COc1ccc(CNC(=O)C2CCN(S(=O)(=O)c3ccc(SC)cc3)CC2)cc1,9.54% (inactive)
20,CC[C@]1(O)CC2CN(CCc3c([nH]c4ccccc34)[C@@](C(=O)OC)(c3cc4c(cc3OC)N(C=O)[C@H]3[C@@](O)(C(=O)OC)[C@H](OC(C)=O)[C@]5(CC)C=CCN6CC[C@]43[C@@H]65)C2)C1 (stereo not given in full),15% (inactive)
